Test results taken from the supplement of paper PMC8728848.
This excerpt belongs to a sample that is enriched for the strongest signals.

Experiments:
Test in all cases: glycan array binding signal (z-score within array); higher = stronger binding
Details in all cases: glycan notation: IUPAC condensed, linker removed
[1] = test system: Fuc(a1-3)GlcNAc
Outline: (§1)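 The binding signal is a Z-score computed within each array and averaged over linkers. Arrays of the same protein sequence at different concentrations or buffers were also averaged together. Data originate from 3228 arrays in the Consortium for Functional Glycomics database, kept only where the protein sequence was available.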

[2] = test system: Fuc(a1-3)[Gal(b1-4)]Glc6S
Outline: as §1

[3] = test system: Fuc(a1-3)[Gal(b1-4)]GlcNAc(b1-3)Gal(b1-3)[Fuc(a1-4)]GlcNAc
Outline: as §1

[4] = test system: Fuc(a1-2)[GalNAc(a1-3)]Gal(b1-4)GlcNAc
Outline: as §1

[5] = test system: Fuc(a1-2)[GalNAc(a1-3)]Gal(b1-4)[Fuc(a1-3)]GlcNAc(b1-3)GalNAc
Outline: as §1

[6] = test system: Fuc(a1-2)[GalNAc(a1-4)]Gal(b1-4)GlcNAc
Outline: as §1

[7] = test system: Fuc(a1-3)[Gal3S(b1-4)]GlcNAc6S
Outline: as §1

[8] = test system: Fuc(a1-3)[Gal(b1-4)]GlcNAc(b1-2)Man
Outline: as §1

[9] = test system: Fuc(a1-3)[Gal3S(b1-4)]GlcNAc
Outline: as §1

[10] = test system: Fuc(a1-3)[GalNAc(b1-4)]GlcNAc
Outline: as §1

[11] = test system: Fuc(a1-2)[GalNAc(a1-3)]Gal(b1-4)GlcNAc(b1-6)GalNAc
Outline: as §1

[12] = test system: Fuc(a1-2)[GalNAc(a1-3)]Gal(b1-4)GlcNAc(b1-3)GalNAc
Outline: as §1

[13] = test system: Fuc(a1-3)[Gal(b1-4)]GlcNAc(b1-2)Man(a1-3)[Fuc(a1-3)[Gal(b1-4)]GlcNAc(b1-2)Man(a1-6)]Man(b1-4)GlcNAc(b1-4)GlcNAc
Outline: as §1

[14] = test system: Fuc(a1-3)[Neu5Ac(a2-3)]Gal(b1-4)GlcNAc(b1-3)GalNAc
Outline: as §1

[15] = test system: Fuc(a1-2)[GalNAc(a1-3)]Gal(b1-4)GlcNAc(b1-3)Gal(b1-4)GlcNAc
Outline: as §1

[16] = test system: Fuc(a1-3)[Gal(b1-4)]GlcNAc(b1-3)Gal(b1-4)[Fuc(a1-3)]GlcNAc(b1-3)Gal(b1-4)[Fuc(a1-3)]GlcNAc
Outline: as §1

[17] = test system: Fuc(a1-3)[Gal(b1-4)]GlcNAc(b1-3)GalNAc
Outline: as §1

[18] = test system: Fuc(a1-2)[GalNAc(b1-3)]Gal
Outline: as §1

[19] = test system: Fuc(a1-3)[Gal(b1-4)]GlcNAc(b1-6)[Gal(b1-3)GlcNAc(b1-3)]Gal(b1-4)Glc
Outline: as §1

[20] = test system: Fuc(a1-2)[GalNAc(a1-3)]Gal
Outline: as §1

BambL (Burhholderia ambifaria), Q0B4G1
glycan array binding signal (z-score) [1]: 7.79 | glycan array binding signal (z-score) [2]: -0.021 | glycan array binding signal (z-score) [3]: 1.03

AgI/II Vhelical-GFP (Streptococcus mutans)
glycan array binding signal (z-score) [4]: -0.146 | glycan array binding signal (z-score) [5]: 2.49 | glycan array binding signal (z-score) [6]: 2.31 | glycan array binding signal (z-score) [7]: -0.111

Wza (Escherichia coli), P0A930
glycan array binding signal (z-score) [8]: 0.907 | glycan array binding signal (z-score) [9]: -1.1 | glycan array binding signal (z-score) [10]: -1.12

AgI/IIC123-GFP (Streptococcus mutans)
glycan array binding signal (z-score) [11]: 2.18 | glycan array binding signal (z-score) [5]: 4.84 | glycan array binding signal (z-score) [2]: -0.357 | glycan array binding signal (z-score) [7]: -0.143

LcI (Legionella pneumophila)
glycan array binding signal (z-score) [12]: 0.164 | glycan array binding signal (z-score) [11]: 2.06 | glycan array binding signal (z-score) [13]: 0.959

SpGH101 (Streptococcus pneumoniae), Q8DR60
glycan array binding signal (z-score) [6]: -0.12 | glycan array binding signal (z-score) [13]: -0.202 | glycan array binding signal (z-score) [3]: -0.148 | glycan array binding signal (z-score) [9]: -0.161 | glycan array binding signal (z-score) [14]: 0.764

Epa22
glycan array binding signal (z-score) [15]: 0.068

Actinohivin (Actinomycete K97)
glycan array binding signal (z-score) [16]: -0.173 | glycan array binding signal (z-score) [17]: -0.169 | glycan array binding signal (z-score) [10]: -0.17

SiiE (Salmonella typhimurium), A0A0H3NVH0
glycan array binding signal (z-score) [18]: 1 | glycan array binding signal (z-score) [2]: 1.25 | glycan array binding signal (z-score) [19]: 1.13

GspB (Streptococcus gordonii), Q939N5
glycan array binding signal (z-score) [20]: -0.616
